Shown are actives, neighbours in structure and some others; about 0.97% of the full set was active somewhere.
Hsp70 activator: switches on Hsp70 transcription. activation, % at 10 µM. 200,000 tested, 0.04% active. HeLa Hsp70 promoter luciferase reporter, luminescence; scaled: vehicle 0, proteasome-inhibitor control 100%. AID 1203;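 active = activation above the mean across all tested compounds plus 3 SD, cutoff set per campaign, cut at about 5.5% in these data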;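 also: 100% = MG132 at 30 µM as the positive control and 0% = DMSO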
S1P4 agonist: human S1P4 receptor agonism | O95977 | 220,000 tested, 0.35% active | activation, % at 4.98 µM | S1P4-expressing cell line, agonist reporter assay; in the data active = activation above about 11%;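 also: 0% = DMSO vehicle and 100% = reference agonist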
AI-2 QS mod: modulates the Vibrio harveyi AI-2 quorum sensing system. Vibrio harveyi JMH597 AI-2 luminescence/OD600 ratio, 9 h; hits give low values; strain lacks LuxN and CqsS sensors; 0 = neutral-control median. activity change, % at 7.5 µM. 300,000 tested, 0.4% active; in the data active = activity change below about -75%, passing the limit was not always enough; inconclusive = no clear call, values can overlap the other calls;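 also: luminescence divided by OD600 gain over 9 h not by final OD600 alone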
S1P3 antagonist: blocks the human S1P3 receptor. CHO S1P3 NFAT-BLA reporter, FRET fluorescence, antagonist mode. inhibition, % at 4.98 µM. 170,000 tested, 0.27% active. AID 485;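 active = inhibition above the plate cutoff, the mean inhibition of test wells on that plate plus 3 SD, cut at about 28% in these data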;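 also: cells challenged with S1P at its EC80 of 0.8 µM; blue over green emission ratio from cleaved BLA substrate after 4 h stimulation; 0% = S1P-stimulated wells and 100% = unstimulated DMSO-only wells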
Target sequence (Q99500 whole entry, looked up): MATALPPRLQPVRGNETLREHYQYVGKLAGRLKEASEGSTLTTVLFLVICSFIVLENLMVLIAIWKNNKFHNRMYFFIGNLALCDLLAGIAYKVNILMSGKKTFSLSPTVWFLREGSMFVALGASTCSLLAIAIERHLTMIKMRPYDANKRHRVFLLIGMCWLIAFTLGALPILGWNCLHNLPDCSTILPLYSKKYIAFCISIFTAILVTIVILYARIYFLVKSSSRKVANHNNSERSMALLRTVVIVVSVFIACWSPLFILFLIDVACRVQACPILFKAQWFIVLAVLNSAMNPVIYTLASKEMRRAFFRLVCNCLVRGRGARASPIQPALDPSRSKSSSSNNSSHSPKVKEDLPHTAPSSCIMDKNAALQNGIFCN
S1P4 antag: blocks the human S1P4 receptor. AID 1510. 220,000 tested, 0.26% active. S1P4-expressing cells, antagonist mode, reporter read-out. inhibition, % at 4.98 µM. O95977; in the data active = inhibition above about 29%;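 also: 0% = wells stimulated with agonist and 100% = vehicle wells without agonist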
Hsp70 act DR: activates Hsp70 transcription in dose response; calls only at 99 µM; HeLa hsp70.1pr-luc reporter, luciferase luminescence; shares compounds with Hsp70 activator; 70 tested, 10% active;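 active = over 50% activation at some tested dose; inactive = under 50% activation at every tested dose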
S1P4 ag conf: human S1P4 agonism, confirmation; shares compounds with S1P4 agonist; S1P4 agonist cell-based reporter assay; activation, % at 4.98 µM; 740 tested, 7% active; in the data active = activation above about 12%;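 also: 0% = vehicle and 100% = full reference agonist response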
S1P1 ag: human S1P1 agonism as S1P4 agonist counter-screen. shares compounds with S1P4 agonist. S1P1 agonist cell-based assay, activation. activation, % at 4.98 µM. 740 tested, 4% active. AID 1563; in the data active = activation above about 21%;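 also: 0% = vehicle wells and 100% = reference agonist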
Target sequence (P21453 whole entry, looked up): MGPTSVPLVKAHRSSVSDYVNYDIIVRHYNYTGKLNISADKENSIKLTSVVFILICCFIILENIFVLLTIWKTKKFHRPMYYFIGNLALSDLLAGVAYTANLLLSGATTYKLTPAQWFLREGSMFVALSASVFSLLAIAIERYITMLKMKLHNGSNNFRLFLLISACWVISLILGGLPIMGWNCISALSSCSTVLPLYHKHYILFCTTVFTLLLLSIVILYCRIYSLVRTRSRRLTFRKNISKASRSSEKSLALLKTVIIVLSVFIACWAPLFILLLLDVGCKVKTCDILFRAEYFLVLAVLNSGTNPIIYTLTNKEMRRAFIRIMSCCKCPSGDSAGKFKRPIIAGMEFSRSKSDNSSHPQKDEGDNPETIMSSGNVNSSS
S1P4 antag conf: confirmation of human S1P4 receptor antagonists; 520 tested, 71% active; S1P4-expressing cell line, antagonist mode, reporter read-out; inhibition, % at 4.98 µM; shares compounds with S1P4 antag; in the data active = inhibition above about 30%
S1P1 antagonist: human S1P1 antagonism as S1P4 antagonist counter-screen; shares compounds with S1P4 antag; cell-based S1P1 antagonist counterscreen, inhibition; inhibition, % at 4.98 µM; 520 tested, 37% active; AID 1564; in the data active = inhibition above about 40%;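 also: receptor stimulated with S1P near its EC80; 0% = agonist stimulated wells and 100% = vehicle only wells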
* hit, by the source's call; i = inactive; u = inconclusive; x = no result shown; + = active, no number.

SMILES	Hsp70 activator	S1P4 agonist	AI-2 QS mod	S1P3 antagonist	S1P4 antag	others
CN1CCN(C(=S)Nc2cc([N+](=O)[O-])ccc2Cl)CC1	0.1	-0.3	x	7.6	-2.4
COc1ccc(/C=N/NC(=O)Cn2nnc3ccccc32)cc1OC	-0.1	132.2*	-91.9*	0.3	-11.2	S1P4 ag conf=0.4;S1P1 ag=6.0
CN(C(=S)NC(=O)Cc1ccccc1)c1ccccc1	0.0	12.8*	22.3	1.4	-26.9	S1P4 ag conf=-2.0;S1P1 ag=-3.0
Cn1c(=O)c2c(nc(NCc3ccccc3)n2Cc2ccc(F)cc2)n(C)c1=O	-0.3	0.0	x	14.6	-13.7
O=C(NC(=S)N1CCCC1)c1cccc([N+](=O)[O-])c1	x	x	28.7	x	x
Cc1ccccc1OCCNC(=O)/C=C/c1ccc([N+](=O)[O-])cc1	-0.4	-0.6	0.2	-6.5	-10.2
Cc1cccc(C(=O)NNc2ncnc3c2cnn3C)c1	0.4	14.8*	34.3	-14.7	-7.9	S1P4 ag conf=-1.5;S1P1 ag=2.7
CCCC(=O)N1CCN(c2ccc(NC(=O)c3ccc([N+](=O)[O-])o3)cc2Cl)CC1	34.6*	-0.1	37.0	6.3	87.2*	Hsp70 act DR=i;S1P4 antag conf=99.4*;S1P1 antagonist=48.5*
O=C(NCc1ccco1)c1ccc(Cn2cc([N+](=O)[O-])cn2)o1	-0.1	-1.6	28.0	x	1.1
Cc1ccc(S(=O)(=O)NC(=O)COc2cc(C)ccc2C(C)C)cc1	x	x	4.1	x	x
CCCCN1C(=O)c2cccc3cc(O)cc(c23)C1=O	x	x	-0.3	x	x
O=C1/C(=C/c2ccncc2)CCC/C1=C\c1ccncc1	209.8*	-0.8	3.0	-23.0	83.2*	Hsp70 act DR=+;S1P4 antag conf=98.9*;S1P1 antagonist=5.2
CS(=O)(=O)N(CCc1ccccc1)CC(=O)N1CCCC1	x	21.1*	7.5	3.0	1.6	S1P4 ag conf=-1.7;S1P1 ag=-3.8
Cc1cc(C)cc(Nc2nc3ccccc3c(=O)[nH]2)c1	0.3	-0.9	19.6	11.1	-4.9
CCCCNC(=O)C1CC(c2cccc([N+](=O)[O-])c2)=NO1 (stereo not drawn)	-0.2	2.8	1.7	x	0.4
Cc1c(/C=C/C(=O)c2ccc(Cl)s2)cnn1C	0.0	12.8*	8.2	x	-19.4	S1P4 ag conf=-0.8;S1P1 ag=4.0
Nc1ccccc1-c1nc2ccccc2s1	0.1	5.0	8.7	-39.0	-6.4
O=C1CC(NS(=O)(=O)c2cccs2)CN1c1cccc(F)c1 (stereo not drawn)	x	x	4.3	x	x
COCC(=O)Nc1cccc(Br)c1	6.3*	-1.5	-4.7	-22.6	-24.8	Hsp70 act DR=i
Cc1cccc(C)c1OCCSc1nc2ccccc2n1CC(=O)O	x	x	24.6	x	x
CC(C)c1nc(SCC(=O)Nc2ccc([N+](=O)[O-])cc2Br)n[nH]1	0.0	67.9*	26.7	-3.4	-11.4	S1P4 ag conf=-2.2;S1P1 ag=2.9
COc1ccc(CC(=O)NNS(=O)(=O)c2ccc(F)cc2)cc1OC	-0.3	0.6	17.6	-15.9	6.3
CCOC(=O)c1sc(-c2ccccc2)cc1NC(=O)Nc1ccccc1	-0.1	24.7*	2.0	-10.5	-0.9	S1P4 ag conf=-2.4;S1P1 ag=-4.8
COc1ccccc1C1Nc2cccc3cccc(c23)N1	24.1*	-2.4	-4.2	x	4.1	Hsp70 act DR=i
O=S(=O)(c1cccs1)N1CCC(CO)(Cc2ccc(Cl)cc2)CC1	0.4	1.2	1.6	-1.2	-4.3
SMILES	Hsp70 activator	S1P4 agonist	AI-2 QS mod	S1P3 antagonist	S1P4 antag	others
Cc1nc(Sc2nnnn2C)c2c3c(sc2n1)CCC3	0.2	11.4*	x	13.8	-8.4	S1P4 ag conf=-4.5;S1P1 ag=-16.5
C=CS(=O)(=O)c1ccc(Oc2ccc(S(=O)(=O)C=C)cc2)cc1	48.4*	-2.1	u	99.5*	25.6	Hsp70 act DR=i
Cc1c(Cl)c([N+](=O)[O-])nn1Cc1ccc(C(=O)Nc2ccc(Cl)cn2)o1	0.0	0.1	3.6	-8.1	-16.5
Cc1csc(NC(=O)C(C)N2C(=O)c3ccccc3S2(=O)=O)n1 (stereo not drawn)	x	x	4.8	x	x
O=[N+]([O-])c1ccccc1C1Nc2cccc3cccc(c23)N1	29.8*	-2.2	23.5	x	59.4*	Hsp70 act DR=i;S1P4 antag conf=-0.2;S1P1 antagonist=-40.6
Cc1ccc(S(=O)(=O)/N=C2\CN(C)C(=O)N2C)cc1	0.4	16.5*	20.8	-5.3	-5.5	S1P4 ag conf=-0.7;S1P1 ag=3.0
Cc1c(Nc2c3ccccc3nc3ccccc23)c(=O)n(-c2ccccc2)n1C	x	11.5*	2.0	-10.9	-2.6	S1P4 ag conf=-1.0;S1P1 ag=1.8
CC1=NC(C)(C)Cc2cc(C)c(C)cc21	0.0	3.8	-16.3	-7.3	3.8
CC(C)[C@H](NS(=O)(=O)c1cccc(C(F)(F)F)c1)C(=O)OCC(N)=O	-0.5	1.2	7.0	8.2	-17.7
Cc1ccc(Nc2cc(C)nn2-c2nc(C)cc(=O)[nH]2)cc1	90.3*	1.6	-159.6*	6.4	92.2*	Hsp70 act DR=i;S1P4 antag conf=114.1*;S1P1 antagonist=94.7*
CCOc1ccc(CCNC(=O)COC(=O)c2ccc(OC)c(OC)c2OC)cc1OCC	0.1	0.5	34.0	-18.2	-10.6
COc1ccc(NC(=O)c2cc(-c3ccccc3)nc3c2c(C)nn3-c2ccccc2)c(OC)c1	-0.1	23.5*	5.7	-14.8	-8.1	S1P4 ag conf=-1.8;S1P1 ag=0.6
Cc1cc(Cl)n2c(nc3ccccc32)c1C#N	9.7*	5.0	14.0	14.9	44.5*	Hsp70 act DR=i;S1P4 antag conf=108.0*;S1P1 antagonist=69.4*
O=C(Nc1ccc(N2CCN(C(=O)c3ccccc3)CC2)cc1)c1ccc([N+](=O)[O-])o1	32.0*	-0.2	30.2	2.0	83.8*	Hsp70 act DR=i;S1P4 antag conf=116.5*;S1P1 antagonist=77.1*
COc1ccc(NC(=O)c2cnn(-c3ccccc3)c2C)c(OC)c1	x	x	15.3	x	x
O=C1/C(=C\c2ccncc2)CCc2ccccc21	x	x	32.8	x	x
CN1CCN(Cc2c(O)ccc3cc(-c4ccccn4)c(=O)oc23)CC1	-0.2	18.0*	11.6	-4.2	11.1	S1P4 ag conf=9.7;S1P1 ag=7.2
Cc1cc(=O)n2nc(N3CCCC(C(=O)NCc4ccccc4C)C3)sc2n1 (stereo not drawn)	x	x	24.7	x	x
CCCCCn1c(=S)[nH]c2cc(C(=O)N3CCCC3)ccc2c1=O	-0.3	-2.1	20.2	-19.3	-14.4
CC1CCN(C(=O)CCNS(=O)(=O)c2ccc(Cl)cc2)CC1	x	x	1.7	x	x
COc1ccc(NC(=O)/C(Cl)=C(/Cl)S(=O)Cc2ccccc2)cn1 (stereo not drawn)	22.0*	-2.9	-59.6	x	90.9*	Hsp70 act DR=i;S1P4 antag conf=122.7*;S1P1 antagonist=68.4*
COC(=O)Nc1ccc(S(=O)(=O)NCc2ccccn2)cc1	5.8*	-0.1	13.5	-2.6	-10.5	Hsp70 act DR=i
CC(=O)c1ccc2noc(-c3cccc(C)c3)c2c1	-0.5	0.8	8.8	-3.8	9.5
O=c1c2cc(Br)ccc2nc(-c2ccc(Cl)cc2)n1O	x	x	18.5	x	x
